The full list was thinned out, with hits kept by preference.
hDAT+cocaine: changed hDAT dopamine uptake under cocaine IC80, either direction, primary screen, cocaine antagonist project, cell-based, LLC-PK1 hDAT, [14C]-dopamine uptake, MLSMR; B-score at 10 µM; AID 449768, 2010; LLC-PK1 hDAT cells, [14C]-dopamine uptake with cocaine IC80; actives deviate in either direction; actives 1.3% (n = 110,000);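 active = Z score or B-score, a plate-position-corrected score, falls beyond the plate's 99.7% confidence bounds, in either direction; inactive = both scores lie inside the 99.7% bounds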;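 note: scored against the spread of the other compound wells on the same plate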
D1 mod: D1 CRE-luciferase signal change, two-sided – cell-based, HEK293 D1, dopamine EC30, D1 allosteric modulator project, primary screen. dopamine EC30 potentiation; actives deviate in either direction. B-score at 10 µM. actives 5.9% (n = 58,000). AID 641, 2007;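 active = luminescence count or its row- and column-corrected plate score outside the 99.7% band of the plate's sample wells, on either side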
JNK3 inh: JNK3 kinase activity inhibitors, primary screen, biochemical, human, purified enzyme; Mitogen-activated protein kinase 10 (Homo sapiens), P53779; HTS; inhibition, % at 8 µM; actives 0.61% (n = 60,000); AID 746, 2007; in the data active = inhibition above about 17%;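 note: 0% = DMSO and 100% = reference inhibitor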
Target sequence (P53779 whole entry, looked up): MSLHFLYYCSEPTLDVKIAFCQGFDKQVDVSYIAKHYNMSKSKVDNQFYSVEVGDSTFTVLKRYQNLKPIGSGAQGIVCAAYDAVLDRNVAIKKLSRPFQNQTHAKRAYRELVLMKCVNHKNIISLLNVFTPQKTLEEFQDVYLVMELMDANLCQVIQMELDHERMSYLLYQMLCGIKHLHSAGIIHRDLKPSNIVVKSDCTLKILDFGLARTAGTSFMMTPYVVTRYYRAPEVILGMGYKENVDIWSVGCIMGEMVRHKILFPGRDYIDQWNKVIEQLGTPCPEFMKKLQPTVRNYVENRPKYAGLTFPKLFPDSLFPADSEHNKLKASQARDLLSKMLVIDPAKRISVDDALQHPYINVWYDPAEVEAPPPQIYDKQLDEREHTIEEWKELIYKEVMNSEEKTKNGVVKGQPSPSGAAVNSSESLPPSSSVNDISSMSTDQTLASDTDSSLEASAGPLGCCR
PKA inh: inhibitors of human PKA kinase activity, primary screen, biochemical, ATP-depletion luminescence, Kemptide substrate; cAMP-dependent protein kinase catalytic subunit alpha (Homo sapiens), P17612; PKA Kemptide phosphorylation, Kinase-Glo ATP luminescence; inhibition, % at 6 µM; actives 0.1% (n = 65,000); AID 524, 2006;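 active = inhibition above the screen-wide mean inhibition plus 3 SD, cut at about 21% in these data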
ROCK2 inh: inhibitors of human ROCK2 kinase, primary screen, biochemical, high-throughput, luminescence; purified ROCK2, Kinase-Glo ATP depletion luminescence; inhibition, % at 6 µM; actives 0.35% (n = 60,000); AID 604, 2007;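 active = inhibition above the screen-wide mean inhibition plus 3 SD, cut at about 18% in these data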;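 note: plate controls were DMSO wells for no effect and Y-27632 control wells after no-enzyme background subtraction for full effect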
Starred values were filed as active, the others as inactive; nt = no result shown.

SMILES	hDAT+cocaine	D1 mod	JNK3 inh	PKA inh	ROCK2 inh
Cc1ccc(-c2cc3nc(C)cc(NCc4ccco4)n3n2)cc1	-3.9*	-1.9	0	10	7
Cc1ccc(-c2nn(-c3ccccc3)cc2C(=O)N2CCOCC2)cc1	0.58	-4*	2	12	8
COc1nc(Nc2nc3ccccc3c(=O)[nH]2)nc2ccc(C)cc12	nt	-2.7*	2	4	3
CCCOC(=O)c1ccc(NC(=O)c2cc(OC)c(OC)c(OC)c2Br)cc1	-0.63	nt	nt	nt	nt
Cn1c(C(=O)N2CCN(c3ccccn3)CC2)cc2c(=O)n(C)c3ccccc3c21	nt	-0.0068	-5	9	-5
O=C(CSCc1ccc(Cl)cc1)Nc1cccc(C(=O)Nc2ccccc2C(=O)O)c1	-0.75	nt	nt	nt	nt
CCCNC(=O)c1onc(CSc2ccc(Cl)cc2)c1C(=O)NCCC(C)C	0.025	nt	nt	nt	nt
COc1cc(OC)c(OC)cc1CN1CCN(c2ccccc2OC)CC1	-1.4	-3.7*	0	-8	-1
CCN(CC)CCCN1C(=O)C(=O)/C(=C(/O)c2ccc3c(c2)CC(C)O3)C1c1cccnc1 (configuration not stated)	nt	nt	-3	0	-11
O=C(Cc1cccs1)Nc1ccccc1C(=O)O	-0.25	-1.2	-1	0	4
COc1ccc(-c2cc([C@H]3[C@@H]4C=CCC[C@@]4(C)C(=O)N3Cc3ccccc3)ccc2F)cc1OC	-0.43	nt	nt	nt	nt
Cc1ccc(S(=O)(=O)N2CCSC2)cc1C	-0.15	nt	nt	nt	nt
c1ccc(Nc2c3c(nc4ncnn24)CCC3)cc1	0.18	-4.8*	-6	8	3
Cc1cc(C)c2c(n1)nn1c(N3CCN(Cc4ccccc4)CC3)cc(C)nc21	nt	0.6	8	10	6
Cc1nc(-c2cccc(NS(=O)(=O)c3cccc4ccccc34)c2)cs1	3.5*	nt	nt	nt	nt
COC(=O)Nc1sc(C)nc1-c1ccccc1	nt	-0.57	2	-1	3
CC1Cc2ccccc2N1c1ncnc2c1nnn2Cc1ccccc1Cl (configuration not stated)	1.4	nt	nt	nt	nt
Cc1nn(Cc2cccc(C(=O)NC34CC5CC(CC(C5)C3)C4)c2)c(C)c1Br	1.8	nt	nt	nt	nt
CCOC(=O)c1cnc(SC2CCc3ccccc3C2=O)nc1N (configuration not stated)	2.7*	-0.0011	7	10	7
COc1ccccc1NC(=S)N1CCC(c2nc3cc(C)c(C)cc3[nH]2)CC1	-2.3*	nt	nt	nt	nt
CCCCCC(=O)NC(NC(=S)Nc1ccc(S(N)(=O)=O)cc1)C(Cl)(Cl)Cl (configuration not stated)	-3.6*	nt	nt	nt	nt
COc1cccc(C2C=C(c3ccc(OC)cc3OC)Nc3nnnn32)c1 (configuration not stated)	0.82	0.12	-8	2	1
Nc1nc(-c2cccc(NS(=O)(=O)c3ccccc3)c2)cs1	-0.64	0.16	-6	-4	-2
CCOc1ccccc1COC(=O)c1cccc(-n2cnnn2)c1	-0.96	10*	2	0	-6
CCOC(=O)N1CCN(C(=O)c2oc3ccc(S(=O)(=O)N4CCCCC4)cc3c2C)CC1	3*	1.1	-2	-7	0
SMILES	hDAT+cocaine	D1 mod	JNK3 inh	PKA inh	ROCK2 inh
CCCCn1c(-c2ccco2)nc2ccccc2c1=O	0.0062	nt	nt	nt	nt
N#CCCCSc1nnc(-c2ccc(Cl)cc2)n1-c1ccccc1	-8.6*	1.3	2	4	-1
CN1CCN(c2ccc(NC(=O)c3cccc(OCc4ccccc4)c3)cc2)CC1	nt	-5.9*	-5	8	7
Cc1nn(CC(=O)NCc2cccnc2)c(=O)c2ccccc12	1.1	-0.63	-7	3	3
Oc1[nH]c2ccccc2c1/C=N/c1nccs1	nt	-0.4	27*	6	7
O=C(Nc1ccccc1C(F)(F)F)N1CCC(n2c(=O)[nH]c3ccccc32)CC1	0.086	0.049	-5	1	2
Cc1ccc(C(C(=O)NCc2ccco2)N(CCc2ccccc2)C(=O)Cn2nnc3ccccc32)o1 (configuration not stated)	nt	-4.3*	2	-5	3
CCC(C)(C)NC(=O)C(c1cccn1C)N(Cc1ccc(OC)cc1)C(=O)Cn1nnc2ccccc21 (configuration not stated)	0.88	nt	nt	nt	nt
Cc1ccc(Cl)cc1Nc1nc(-c2sc(NC(=O)c3cccc(Cl)c3)nc2C)cs1	0.074	nt	nt	nt	nt
O=C(NC(CSCc1ccccc1)C(=O)N/N=C/c1ccc(O)cc1O)c1ccc([N+](=O)[O-])cc1 (configuration not stated)	0.0078	nt	nt	nt	nt
CCCn1c(SCCc2ccccc2)nc2c1c(=O)[nH]c(=O)n2C	-1.9	0.32	-7	5	1
O=c1ccc(=O)n2n1CC(O)C2	-0.58	2.3	2	14	22*
COc1ccc(-c2csc(NC(CO)c3nc4ccccc4n3CCCO)n2)cc1 (configuration not stated)	3.1*	nt	nt	nt	nt
C=CCn1c(/N=C/c2ccc(N(C)C)cc2)nc2ccccc21	0.21	-0.51	-6	9	6
COc1ccc(OC)c(S(=O)(=O)N2CCC(C(=O)NCCc3ccccc3)CC2)c1	0.00025	nt	nt	nt	nt
O=C(OCc1cc(=O)n2c(n1)sc1ccccc12)c1ccc2c(=O)n3c(nc2c1)CCC3	-0.42	4.2*	1	2	2
CC1CN(S(=O)(=O)c2cccc(C(=O)OCc3cc(=O)oc4cc(O)ccc34)c2)CC(C)O1 (configuration not stated)	-0.24	-4.3*	-3	5	1
COC(=O)c1ccccc1NC(=O)NCc1cccnc1	1.4	nt	24*	10	6
COc1ccc(C(C(=O)NC2CCCCC2)N(C(=O)c2sc(C)nc2C)c2ccc(C(C)=O)cc2)cc1 (configuration not stated)	-0.0079	nt	nt	nt	nt
Cc1ccc(CNC(=O)C2CC(c3ccccc3F)=NO2)cc1 (configuration not stated)	-0.53	nt	nt	nt	nt
Cc1ccc(CNC(=O)c2cc3c(=O)n4ccccc4nc3n(Cc3ccco3)c2=N)cc1	-2.7*	nt	-4	-1	-17
c1ccc(CN2CCN(CCCNc3ccc4nnc(-c5ccccc5)n4n3)CC2)cc1	0.58	-5.6*	4	1	3
CCOC(=O)C(=CNc1cc(C)nn1-c1ccccc1)C(=O)OCC	2.2*	nt	nt	nt	nt
Cc1cccc(OCC2=NS(=O)(=O)c3ccccc3N2)c1	-1.1	nt	2	7	3
CCOC(=O)Cc1csc(NC(=O)c2c(-c3c(F)cccc3Cl)noc2C)n1	4.3*	-0.7	-7	2	4
